Experimental data as given in PubChem BioAssay (Tox21).
Records with an inconclusive call do not appear. Active and inactive are the calls of the source. Unless noted, calls follow the shape of the dose curve; as a rule, active = well fitted curve in the direction sought with a large enough effect in the repeat runs; inconclusive = weak or mixed curves; inactive = no such curve, though single readings can be large; an effect the other way counts as inactive or inconclusive.

Key:
[1] = qHTS assay to identify small molecule agonists of the RXR signaling pathway - cell viability counter screen (AID 1159529); also: series mostly up to about 77 µM; nearly all actives have a fitted effect of over 50% in size
Method in brief: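 Tox21 10K compounds were tested for cytotoxicity against GeneBLAzer RXR-alpha HEK 293T cells grown in 2% charcoal-stripped FBS. Exposure lasted 16 hr at 37 C, 5% CO2; viability read by CellTiter-Glo luminescence.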

[2] = qHTS assay to identify small molecule antagonists of the retinoid acid receptor (RAR) signaling pathway - cell viability counter screen (AID 1159551); also: nearly all actives have a fitted effect of over 35% in size
Method in brief: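 ATP-based viability, C3RL4 cells, 6 h at 37 C with 1 uM final retinol co-added after compound; luminescence read 30 min post CellTiter-Glo, RT.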

[3] = qHTS assay to identify small molecule antagonists of the retinoic acid receptor (RAR) signaling pathway (AID 1159552; also: nearly all actives have a fitted effect of over 50% in size)
Method in brief: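 Overnight-plated C3RL4 reporter cells get compound, then retinol to 1 uM final; plates sit 6 hr at 37 C, 5% CO2. A luciferase reagent is added and light output recorded after 30 min at room temperature.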

[4] = qHTS assay to identify small molecule agonists of the retinoic acid receptor (RAR) signaling pathway (AID 1159553)
Method in brief: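 Quantitative high-throughput format: the Tox21 10K library was tested on C3RL4 RARE-luciferase cells for 6 hr at 37 C and 5% CO2, with luminescence measured after a 30 min room-temperature reagent step.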

[5] = qHTS assay to identify small molecule antagonists of the estrogen related receptor (ERR) signaling pathway - cell viability counter screen (AID 1224818);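 also: series mostly up to about 46 µM; viability measured after 17.5 h of compound exposure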
Method in brief: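 Quantitative high-throughput viability counter screen in ERR cells. Compounds (DMSO) incubated 17.5 h at 37 C; read-out was CellTiter-Fluor fluorescence.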

[6] = qHTS assay to identify small molecule agonists of the estrogen related receptor (ERR) signaling pathway (AID 1224820)
Method in brief: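 Following a 6 h settling period, 2,000 ERR cells per well receive DMSO-dissolved compounds by pin tool and incubate 18 h at 37 C; agonist activity is scored from One-Glo luminescence read 30 min post-addition.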

[7] = qHTS assay to identify small molecule antagonists of the estrogen related receptor signaling pathway with the pleiotropic PPARgamma coactivator (PGC) cell viability counter screen (AID 1224822; also: series mostly up to about 46 µM)
Method in brief: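 Cytotoxicity in the PGC/ERR cell line is assessed with CellTiter-Fluor, read as fluorescence intensity 30 min after reagent addition, following 17.5 h compound treatment at 37 C.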

[8] = qHTS assay to identify small molecule agonists of the estrogen related receptor signaling pathway with the pleiotropic PPARgamma coactivator (PGC) (AID 1224823)
Method in brief: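 In this quantitative high-throughput screen, an 18 h, 37 C treatment of PGC/ERR cells with compounds in DMSO preceded a One-Glo luminescence read taken after 30 min at room temperature.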

[9] = qHTS assay to identify small molecule antagonists of the estrogen related receptor (ERR) signaling pathway from Tox21 library - cell viability counter screen (AID 1224834); also: nearly all actives have a fitted effect of over 30% in size; also: potency is read from the fitted curve at half-maximal effect
Method in brief: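 Compounds in DMSO were pinned onto ERR cells that had been incubated for 6 h, and the plates were held at 37 C for 17.5 h. CellTiter-Fluor reagent was then added and fluorescence was measured after 30 min.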

[10] = biological target: Luciferin 4-monooxygenase (Photinus pyralis) (UniProt P08659); assay: qHTS assay to identify small molecule inhibitors of firefly luciferase (AID 1224835); also: nearly all actives have a fitted effect of over 25% in size; also: potency is read from the fitted curve at half-maximal effect
Sequence of Luciferin 4-monooxygenase (Photinus pyralis) (P08659 whole entry, looked up): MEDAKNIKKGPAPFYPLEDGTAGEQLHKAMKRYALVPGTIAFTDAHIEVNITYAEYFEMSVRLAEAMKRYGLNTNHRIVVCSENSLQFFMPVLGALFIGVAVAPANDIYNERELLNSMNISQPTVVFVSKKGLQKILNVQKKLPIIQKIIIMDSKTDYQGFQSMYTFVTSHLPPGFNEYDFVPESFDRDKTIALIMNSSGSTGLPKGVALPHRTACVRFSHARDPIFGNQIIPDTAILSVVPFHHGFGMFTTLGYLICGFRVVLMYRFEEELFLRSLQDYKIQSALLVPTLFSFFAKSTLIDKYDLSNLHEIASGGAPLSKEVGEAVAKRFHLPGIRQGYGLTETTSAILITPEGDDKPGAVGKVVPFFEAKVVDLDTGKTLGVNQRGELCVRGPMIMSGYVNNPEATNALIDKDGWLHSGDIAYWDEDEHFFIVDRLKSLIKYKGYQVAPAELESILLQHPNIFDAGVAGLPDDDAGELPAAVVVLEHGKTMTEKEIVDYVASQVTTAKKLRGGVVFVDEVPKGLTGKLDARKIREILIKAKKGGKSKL
Method in brief: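 Quantitative HTS format; KM concentrations of both substrates. Purified P. pyralis FLuc activity quantified from luminescence images.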

[11] = qHTS assay to identify small molecule antagonists of the estrogen related receptor signaling pathway with the pleiotropic PPARgamma coactivator (PGC) from Tox21 10K library (AID 1224841; call rule not given here; also: series mostly up to about 92 µM; actives are mostly falling curves and most rising ones were filed inactive; nearly all actives have a fitted effect of over 50% in size)
Method in brief: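 Cells stably carrying the PGC/ERR reporter, seeded at 2,000 per well, received pin-transferred compounds 6 h post-plating. Exposure lasted 18 h at 37 C. Signal: One-Glo luminescence.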

[12] = qHTS assay to identify small molecule agonists of the estrogen related receptor signaling pathway with the pleiotropic PPARgamma coactivator (PGC) from Tox21 10K library (AID 1224842); also: nearly all actives have a fitted effect of over 15% in size
Method in brief: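 PGC/ERR reporter cells (NTP line) were seeded 2,000 per well, rested 6 h at 37 C/5% CO2, then pin-dosed with compounds in DMSO for 18 h at 37 C; luciferase read by One-Glo luminescence after 30 min at room temperature.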

[13] = biological target: Retinoic acid receptor RXR-alpha (Homo sapiens) (UniProt P19793); assay: qHTS assay to identify small molecule agonists of the RXR signaling pathway (AID 1159527; calls by dose curve; also: nearly all actives have a fitted effect of over 35% in size)
Sequence of Retinoic acid receptor RXR-alpha (Homo sapiens) (P19793 whole entry, looked up): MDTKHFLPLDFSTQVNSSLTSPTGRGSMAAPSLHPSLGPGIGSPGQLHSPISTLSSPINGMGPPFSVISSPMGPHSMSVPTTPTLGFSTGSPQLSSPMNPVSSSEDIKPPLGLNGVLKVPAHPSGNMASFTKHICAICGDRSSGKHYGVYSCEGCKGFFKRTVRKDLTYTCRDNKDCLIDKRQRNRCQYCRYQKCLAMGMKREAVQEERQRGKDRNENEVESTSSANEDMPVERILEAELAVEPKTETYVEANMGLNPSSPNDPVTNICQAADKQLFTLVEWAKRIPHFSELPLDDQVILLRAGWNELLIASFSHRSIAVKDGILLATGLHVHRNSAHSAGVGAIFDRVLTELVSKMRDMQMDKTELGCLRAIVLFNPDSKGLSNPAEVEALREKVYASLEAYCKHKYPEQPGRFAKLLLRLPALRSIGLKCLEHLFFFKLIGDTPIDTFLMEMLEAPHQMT
Method in brief: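 Reporter activation is measured as beta-lactamase activity via FRET substrate cleavage (emission 460/530 nm) in HEK 293T cells expressing an RXR-alpha-driven bla construct, following 16 hr compound exposure at 37 C.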

[14] = qHTS assay to identify small molecule agonists of the constitutive androstane receptor (CAR) signaling pathway - cell viability counter screen (AID 1224836); also: series mostly up to about 92 µM; nearly all actives have a fitted effect of over 45% in size
Method in brief: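 Fluorescence from CellTiter-Fluor indicates live cells after 23 h exposure. The human hepatoma line expresses hCAR and a CYP2B6-2.2kb reporter. Incubation medium contains 0.75 uM PK11195 (final).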

[15] = qHTS assay to identify small molecule antagonists of the constitutive androstane receptor (CAR) signaling pathway - cell viability counter screen (AID 1224837); also: series mostly up to about 92 µM; nearly all actives have a fitted effect of over 45% in size
Method in brief: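 Cells are seeded, rested 4 hr at 37 C/5% CO2, dosed with compound (15-point series) and 50 nM CITCO, incubated a further 23 hr, and then CellTiter-Fluor reagent is added before fluorescence is read. The line is HepG2 with stable hCAR and CYP2B6-2.2kb.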

[16] = biological target: Nuclear receptor subfamily 1 group I member 3 (Homo sapiens) (UniProt Q14994); assay: qHTS assay to identify small molecule antagonists of the constitutive androstane receptor (CAR) signaling pathway (AID 1224838);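 also: HepG2 cells stably expressing hCAR with CYP2B6 luciferase reporter stimulated by CITCO; nearly all actives have a fitted effect of over 40% in size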; also: potency is read from the fitted curve at half-maximal effect
Sequence of Nuclear receptor subfamily 1 group I member 3 (Homo sapiens) (Q14994 whole entry, looked up): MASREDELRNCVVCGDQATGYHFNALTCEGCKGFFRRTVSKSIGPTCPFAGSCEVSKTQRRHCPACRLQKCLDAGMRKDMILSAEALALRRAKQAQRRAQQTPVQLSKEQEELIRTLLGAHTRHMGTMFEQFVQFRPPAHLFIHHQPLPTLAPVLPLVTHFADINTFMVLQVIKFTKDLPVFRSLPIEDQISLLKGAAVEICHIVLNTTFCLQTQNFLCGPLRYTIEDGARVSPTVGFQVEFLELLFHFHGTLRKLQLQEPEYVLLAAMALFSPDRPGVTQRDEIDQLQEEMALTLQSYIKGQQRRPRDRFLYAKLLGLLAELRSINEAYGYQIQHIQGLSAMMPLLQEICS
Method in brief: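 Luminescence from a CYP2B6-2.2kb promoter reporter in hCAR-expressing HepG2 cells reflects CAR signaling. Cells received compounds at 15 concentrations and 50 nM CITCO (final), then incubated 24 h at 37 C/5% CO2.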

[17] = biological target: Nuclear receptor subfamily 1 group I member 3 (Homo sapiens) (UniProt Q14994); assay: qHTS assay to identify small molecule agonists of the constitutive androstane receptor (CAR) signaling pathway (AID 1224839); also: nearly all actives have a fitted effect of over 15% in size; also: potency is read from the fitted curve at half-maximal effect
Method in brief: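 Stable hCAR/CYP2B6-2.2kb HepG2 line in DMEM with 10% FBS; compounds (15 concentrations) and 0.75 uM PK11195 final, 24 h at 37 C/5% CO2, then ONE-Glo luminescence after 30 min.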

[18] = qHTS assay to identify small molecule antagonists of the estrogen related receptor signaling pathway with the pleiotropic PPARgamma coactivator (PGC) from Tox21 10K library - cell viability counter screen (AID 1224840; active = well fitted cell-killing curve with a large enough effect in the repeat runs, not every such curve was filed as active; also: nearly all actives have a fitted effect of over 40% in size)
Method in brief: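 Cell viability is measured by CellTiter-Fluor fluorescence in PGC/ERR cells that receive compounds after a 6-hour attachment period and are then incubated 17.5 hours at 37 C.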

[19] = qHTS assay to identify small molecule antagonists of the estrogen related receptor (ERR) signaling pathway (AID 1224819;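 also: luminescence from an ERR-driven luciferase reporter measured with One-Glo reagent; series mostly up to about 46 µM; nearly all actives have a fitted effect of over 50% in size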)
Method in brief: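 ERR reporter cell line (NTP) plated at 2,000 cells/well, settled 6 h at 37C/5% CO2, then exposed to LOPAC compounds for 18 h at 37C. One-Glo luciferase luminescence read after 30 min at room temperature.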

[20] = system: estrogen-related receptor alpha (ERRalpha) with PGC-1alpha coactivator, human; assay: qHTS assay to identify small molecule antagonists of the estrogen related receptor signaling pathway with the pleiotropic PPARgamma coactivator (PGC) (AID 1224821; calls by dose curve)
Method in brief: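 Screening used NTP's PGC/ERR cells, dosed via pin tool with compound in DMSO alongside positive and negative controls. After 18 h at 37 C, One-Glo reagent sat 30 min at room temperature before luminescence detection.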

Measured: Potency

CN(C)C(=O)C(CCN1CCC(O)(c2ccc(Cl)cc2)CC1)(c1ccccc1)c1ccccc1
inactive: [1] | [2] | [3] | [4] | [5] | [6] | [7] | [8] | [10] | [11] | [12]
active: [9] 26.6 µM

CCCCCCCCC=O
inactive: [13] | [2] | [10] | [14] | [15] | [16] | [17] | [18] | [11] | [12]

COC(=O)C1=C(C)NC(C)=C(C(=O)OCC(C)=O)C1c1ccccc1[N+](=O)[O-] (configuration not stated)
inactive: [13] | [2] | [3] | [4] | [9] | [10] | [14] | [15] | [16] | [17] | [18] | [11] | [12]

CCCCCC[C@@H](CCC)C(=O)O
inactive: [13] | [2] | [3] | [4] | [9] | [10] | [14] | [15] | [16] | [17] | [18] | [11] | [12]

CCCCCCCCCCCCI
inactive: [13] | [2] | [3] | [4] | [9] | [14] | [15] | [17] | [18]
active: [10] 56.7 µM

CCCCCCC(=O)OCC
inactive: [1] | [2] | [3] | [4] | [9] | [10] | [14] | [15] | [16] | [17] | [18] | [11] | [12]

Oc1cc(O)c2c(c1)O[C@H](c1ccc(O)c(O)c1)[C@H](O)C2
inactive: [13] | [2] | [3] | [4] | [9] | [14] | [15] | [18]

CCCCCN(CCCCC)C(=O)C(CCC(=O)O)NC(=O)c1ccc(Cl)c(Cl)c1 (configuration not stated)
inactive: [1] | [2] | [3] | [4] | [5] | [7] | [9] | [10] | [14] | [15] | [17] | [18]

CCOC(=O)Cn1c(=O)sc2cccc(Cl)c21
active: [17] 54.5 µM
inactive: [1] | [2] | [3] | [4] | [9] | [10] | [14] | [15] | [16] | [18] | [11] | [12]

CNC(=O)c1c(I)c(NC(=O)CCCCC(=O)Nc2c(I)c(C(=O)O)c(I)c(C(=O)NC)c2I)c(I)c(C(=O)O)c1I
inactive: [1] | [2] | [3] | [4] | [9] | [10] | [14] | [15] | [16] | [17] | [18] | [11] | [12]

O=C(O)/C=C/c1ccc(Cn2ccnc2)cc1
inactive: [13] | [2] | [9] | [10] | [14] | [15] | [18]

NC(=O)c1ncn([C@@H]2O[C@H](CO)[C@@H](O)[C@H]2O)c1O
inactive: [1] | [2] | [3] | [4] | [5] | [7] | [9] | [10] | [14] | [16] | [17] | [18]

Cc1c(C)n(CCN(C)C)c2ccc(C(=O)OCCN(C)C)cc12
inactive: [13] | [2] | [3] | [4] | [9] | [10] | [17] | [12]
active: [16] 29.8 µM

C[C@H]1O[C@@H](n2cc(F)c(=O)[nH]c2=O)[C@H](O)[C@@H]1O
inactive: [1] | [2] | [3] | [4] | [5] | [19] | [6] | [20] | [7] | [8] | [9] | [10] | [14] | [15] | [17] | [18] | [11] | [12]

CCCCc1ccc2cccc(S(=O)(=O)O)c2c1
inactive: [13] | [2] | [3] | [4] | [10] | [14] | [15] | [16] | [18] | [11] | [12]

CCCCCCOC(=O)CC(CC(=O)OCCCCCC)(OC(=O)CCC)C(=O)OCCCCCC
inactive: [1] | [2] | [3] | [4] | [9] | [10] | [14] | [15] | [16] | [17] | [18] | [11] | [12]

C=CC(=O)OCCCCCC
inactive: [13] | [2] | [9] | [10] | [14] | [18]

O=c1[nH]c2ccccc2c(=O)n1CCCl
inactive: [13] | [2] | [9] | [10] | [14] | [15] | [17] | [18] | [11] | [12]

c1cc(CN2CCCCC2)cc(OCCCNc2nc3ccccc3s2)c1
active: [9] 29.8 µM
inactive: [1] | [2] | [3] | [4] | [5] | [6] | [20] | [8] | [16] | [17] | [18] | [11] | [12]
